In the library only some 6.2% were active in any assay of this set; here they are far more common.
FMDV inh – antivirals against foot and mouth disease virus. FMDV antiviral cell-based qHTS. AID 1159524. actives 1.2% (n = 410,000). Potency, µM (top dose mostly 57.9 µM), most hits filed as inhibitors; calls by dose curve; tested in HEK293T cells; also: read-out not given here; nearly all actives have a fitted effect of over 45% in size
HCMV inh – blocks human cytomegalovirus replication; HFF cells, HCMV-luciferase reporter, 72 h; hits give low values; activity change, negative = inhibition, % at 57.5 µM; actives 4.5% (n = 410,000); AID 1259415; in the data active = activity change below about -60%; inconclusive = no clear call, values can overlap the other calls; inactive = above about -39%
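Compounds were evaluated in HFFs infected with an HCMV luciferase reporter virus (MOI 1 PFU/cell). Luciferase in lysates collected 72 h post infection served as the replication measure.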
Lassa entry inh – Lassa virus entry inhibition. AID 540256. Lassa virus pseudotype entry inhibition, cell reporter. actives 1.2% (n = 300,000). Potency, µM (titrated, usually from 37.9 µM), most hits filed as inhibitors; calls by dose curve; tested in HEK293 cells; also: nearly all actives have a fitted effect of over 50% in size
MARV entry inh – blocks Marburg virus binding to or entry into cells | actives 1.8% (n = 300,000) | Marburg virus pseudotyped entry inhibition, cell reporter | Potency, µM (top dose mostly 37.8 µM), hits mostly inhibitors | AID 540276; calls by dose curve; tested in HEK293 cells
Each line names hits and unclear results; the compound was inactive in the other large screens; ! = not confirmed by another sample.

CCCc1ccc(-c2ccc(C(=O)Oc3ccc(OCC)cc3)cc2)nc1	none (no result: MARV entry inh)
CCOc1cc(NC(=O)C2CCCO2)c(OCC)cc1NC(=O)C1CC1 (stereo unspecified)	none
COc1ccc(C(CNC(=O)Cc2ccccc2Cl)N2CCCCC2)cc1 (stereo unspecified)	MARV entry inh 4µM
CCC(=N\NC(=O)COc1ccccc1OC)/C(CC)=N/NC(=O)COc1ccccc1OC	FMDV inh inconclusive (no result: Lassa entry inh, MARV entry inh)
c1ccc(/N=C2\N=C(Nc3ccccn3)c3ccccc32)nc1	HCMV inh -99, Lassa entry inh inconclusive, MARV entry inh inconclusive
COc1ccc(OC)c(NC(=O)c2cccc(N3C(=O)C4C5CCC(C5)C4C3=O)c2)c1 (stereo unspecified)	FMDV inh 20µM, Lassa entry inh inconclusive, MARV entry inh inconclusive
O=C(O)CN(c1ccccc1)C1SC(=O)NC1=O (stereo unspecified)	none
CCOP(=O)(Nc1ccc2c(c1)C(=NNC(N)=S)c1ccccc1-2)OCC	FMDV inh 35µM, MARV entry inh inconclusive
Cc1cc(C)n2c(SC/C(O)=C(\C#N)c3nc4ccccc4[nH]3)nnc2n1	none
CCCCCc1c2c(cc(O)c1C(=O)O)OC(=O)c1c(cc(OC)cc1C(=O)CCCC)O2	FMDV inh 32µM! (no result: HCMV inh, Lassa entry inh, MARV entry inh)
Cc1sc2ncnc(N3CCC(C(=O)N(C)CC(=O)Nc4cccc(F)c4)CC3)c2c1C	FMDV inh 18µM, HCMV inh -88 (no result: Lassa entry inh, MARV entry inh)
Cc1ccc(NC(=O)CN2CCC(NC(=O)Cc3ccccc3)CC2)c(C)c1	HCMV inh inconclusive
O=C(Nc1ccccc1)C1=C[C@H](c2ccc3c(c2)OCO3)C[C@H](OCCCCO)O1	none (no result: Lassa entry inh, MARV entry inh)
CCCn1c(=S)[nH]c2cc(C(=O)N3CCN(C(=O)OCC)CC3)ccc2c1=O	none
CCCN1C/C(=C/c2ccc3c(c2)OCO3)C(=O)/C(=C/c2ccc3c(c2)OCO3)C1	FMDV inh 18µM, Lassa entry inh inconclusive, MARV entry inh inconclusive
Cc1ccc(NC(=O)c2c(C)oc3ccc(O)c(CN4CCCCC4)c23)cc1	HCMV inh -65, Lassa entry inh inconclusive, MARV entry inh inconclusive
CC(=O)Nc1ccc(S(=O)(=O)N2CCN(Cc3cccc([N+](=O)[O-])c3)CC2)cc1	FMDV inh inconclusive
CC(=O)Nc1ccc(N(CC(O)Cn2c3ccccc3c3ccccc32)S(=O)(=O)c2ccc(C)cc2)cc1 (stereo unspecified)	FMDV inh inconclusive, Lassa entry inh 11µM, MARV entry inh inconclusive
Cc1ccc2cc(C3C(C#N)=C(N)Oc4c3ccc3cccnc43)c(=O)[nH]c2c1 (stereo unspecified)	HCMV inh -103, Lassa entry inh inconclusive, MARV entry inh inconclusive
Cc1ccc(S(=O)(=O)NCCC(=O)NCCCSc2ccccc2)cc1	HCMV inh -75 (no result: Lassa entry inh, MARV entry inh)
CC(Sc1nnc(N)s1)C(=O)Nc1ccc2c(c1)OCCO2 (stereo unspecified)	none (no result: Lassa entry inh, MARV entry inh)
COc1cccc(C(=O)c2sc(NC(C)C)nc2N)c1	HCMV inh -97, MARV entry inh inconclusive
Cc1ccc(Cc2cnc(NC(=O)c3cccs3)s2)cc1	Lassa entry inh inconclusive, MARV entry inh inconclusive
Cc1cccc2nc(-c3cccnc3)c(Nc3ccc(C(C)C)cc3)n12	FMDV inh 28µM, HCMV inh -83, Lassa entry inh inconclusive, MARV entry inh inconclusive
Cn1c(=O)c2c(ncn2CCOc2cccc(Br)c2)n(C)c1=O	FMDV inh inconclusive, HCMV inh -71 (no result: Lassa entry inh, MARV entry inh)
Cc1csc(NC(=O)CSc2ncnc3c2cnn3-c2ccccc2Cl)n1	FMDV inh 14.1µM, Lassa entry inh inconclusive, MARV entry inh 12.6µM (no result: HCMV inh)
COc1ccc(C(CC(=O)Nc2ccc(Cl)cc2F)NC(=O)C(F)(F)F)cc1 (stereo unspecified)	HCMV inh -89
CN1C(=O)CC(CC(=O)N2CCCCC2CCO)(c2cccc(F)c2)C1=O (stereo unspecified)	none (no result: HCMV inh, Lassa entry inh, MARV entry inh)
CCc1ccc2oc(C(=O)Nc3cccnc3)c(C)c2c1	none (no result: HCMV inh, Lassa entry inh, MARV entry inh)
O=C(Nc1nc(-c2ccc(S(=O)(=O)N3CCCCCC3)cc2)cs1)c1cccs1	FMDV inh 10µM, MARV entry inh inconclusive
COc1ccc(/C=N/NC(=O)c2cccnc2)cc1COc1ccc([N+](=O)[O-])c(C)c1	FMDV inh 40µM, HCMV inh -76, Lassa entry inh inconclusive, MARV entry inh inconclusive
CCOC(=O)c1c(NC(=O)c2cc(C)on2)sc(C)c1C	none
O=C(NC1CCN(Cc2ccccc2)C1)c1cc(COc2ccc(F)cc2F)on1 (stereo unspecified)	HCMV inh -102.4 (no result: Lassa entry inh, MARV entry inh)
Cc1ccc(CNS(=O)(=O)c2ccc3c(c2)n(C)c(=O)n3C)cc1	HCMV inh -66.0, Lassa entry inh inconclusive, MARV entry inh inconclusive
Cc1cc(C(=O)COC(=O)C2=NNC(=O)CC2)c(C)n1-c1ccccc1	FMDV inh inconclusive

From PubChem
